Reference: PubChem BioAssay (Tox21)
Several values for one entry are separate records, joined by “and”; a condition that tells them apart may be missing. Identical values can stand only once. Records with an inconclusive call do not appear. Where a call stands in place of a potency, no number is given. A structure can be active in one record and inactive in another. Activity calls are given as the source filed them. Unless noted, calls follow the shape of the full dose curve.

Assay: qHTS assay for small molecules that induce genotoxicity in human embryonic kidney cells expressing luciferase-tagged ATAD5 (AID 651632; active = well fitted activation curve with a large enough effect in the repeat runs; also: nearly all actives have a fitted effect of over 15% in size)
Settings: HEK293T ATAD5-luciferase induction, 16 h; series mostly up to 83.3 µM; activation: at the top concentration
Method in brief: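 HEK293T cells carrying a luciferase reporter tagged to ATAD5 were exposed to compound or DMSO vehicle for 16 hr at 37C, 5% CO2. Amplite was added, and after 30 min at room temperature luciferase activity was read as a marker of ATAD5 induction.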

Structure (SMILES)	activation	Potency
CCOC(=O)/C=C\C(=O)OCC	2.41% [at 95.3 µM] (inactive)	
CC1Cc2ccccc2N1NC(=O)c1ccc(Cl)c(S(N)(=O)=O)c1 (centres undefined)		inactive
CCCCNC(N)=O		inactive
Cc1cc(Cc2ccc(N)c(C)c2)ccc1N		inactive
Oc1c(Cl)cc(Cl)c(Cl)c1Cl		inactive
Clc1ccc(Cl)c(Cl)c1Cl		inactive
Cc1cc(=O)[nH]c(C(C)C)n1		inactive
CCC(C)C=O (centres undefined)		inactive
Cn1c([N+](=O)[O-])cnc1COC(N)=O		inactive
CC1(C)CC(N=C=O)CC(C)(CN=C=O)C1 (centres undefined)		inactive
CCCCC(CC)COC(=O)CCCCCCCC(=O)OCC(CC)CCCC (centres undefined)		inactive
NC(=O)/N=N/C(N)=O		inactive
CCC(=O)O		inactive
CC(C)(CO)COC(=O)C(C)(C)CO		inactive

Assay: qHTS assay for small molecule agonists of the p53 signaling pathway - cell viability (AID 651633); also: nearly all actives have a fitted effect of over 30% in size; also: potency is read from the fitted curve at half-maximal effect;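 as to activity change, negative = cytotoxicity: p53RE-bla HCT reporter cells with a stable beta-lactamase p53 reporter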
Settings: p53RE-bla HCT-116 viability, ATP luminescence, 16 h; series mostly up to 83.3 µM; activity change, negative = cytotoxicity: at the top concentration
Method in brief: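 p53RE-bla cells were treated with compound for 16 hours at 37 C. Cytotoxicity was then measured as CellTiter-Glo luminescence after 30 min at room temperature.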

Structure (SMILES)	Potency	activity change, negative = cytotoxicity
Clc1cc(Cl)c(Cl)cc1Cl	inactive	
NCc1cccc(CN)c1	inactive	
CC[Si](OC(C)=O)(OC(C)=O)OC(C)=O	inactive	
O=S(=O)(O)CCS	inactive	
CCCCCCCCC	inactive	
C=C1C2CCC(C2)C1(C)C (centres undefined)	inactive	
OCCOCCOCCOCCO	inactive	
C=C(C)C(=O)OCCC[Si](OC)(OC)OC	inactive	
CS(=O)(=O)c1ccc([C@@H](O)[C@@H](CO)NC(=O)C(Cl)Cl)cc1	inactive	
C=C(C#N)C(=O)OCC	inactive	
CCCCCCCCCCCCN	inactive and 27.3 µM (active)	
O=[N+]([O-])C(CO)(CO)CO	inactive	
NCCc1ccc(O)c(O)c1	inactive	
CC1=C(CC(=O)O)c2cc(F)ccc2/C1=C\c1ccc(S(C)=O)cc1 (centres undefined)	inactive	
COC(=O)c1ccccc1O	inactive	
O=C(O)c1cc(-c2ccccc2)nc2ccccc12	inactive	
O=c1c(-c2ccc(O)cc2)coc2cc(O)ccc12		-10.2% (inactive)
Cc1ccc(N)c(S(=O)(=O)O)c1	inactive	
CCCCC/C=C\C/C=C\CCCCCCCC(=O)OC		-20% (inactive)
C/C=C(C)/C=C/C=C(C)C		-8.21% (inactive)

Structure (SMILES)	Potency	activity change, negative = cytotoxicity
COC(=O)c1ccc(C(=O)OC)cc1	inactive	
OC[C@@H](O)[C@@H](O)[C@H](O)[C@@H](O)CO	inactive	
CC#C[C@]1(O)CC[C@H]2[C@@H]3CCC4=CC(=O)CCC4=C3[C@@H](c3ccc(N(C)C)cc3)C[C@@]21C	9.44 µM (active)	
CCOC(=O)[C@H](CCc1ccccc1)N[C@@H](C)C(=O)N1Cc2ccccc2C[C@H]1C(=O)O	inactive	
Nc1nc2ncc(CNc3ccc(C(=O)N[C@@H](CCC(=O)O)C(=O)O)cc3)nc2c(=O)[nH]1	inactive	
CCOC(=O)/C=C\C(=O)OCC	inactive	
CC1Cc2ccccc2N1NC(=O)c1ccc(Cl)c(S(N)(=O)=O)c1 (centres undefined)	inactive	
CCCCNC(N)=O	inactive	
Cc1cc(Cc2ccc(N)c(C)c2)ccc1N	inactive	
Oc1c(Cl)cc(Cl)c(Cl)c1Cl	inactive and 61.1 µM (active)	
Clc1ccc(Cl)c(Cl)c1Cl	inactive	
Cc1cc(=O)[nH]c(C(C)C)n1	inactive	
CCC(C)C=O (centres undefined)	inactive	
Cn1c([N+](=O)[O-])cnc1COC(N)=O	inactive	
CC1(C)CC(N=C=O)CC(C)(CN=C=O)C1 (centres undefined)	inactive	
CCCCC(CC)COC(=O)CCCCCCCC(=O)OCC(CC)CCCC (centres undefined)	inactive	
NC(=O)/N=N/C(N)=O	inactive	
CCC(=O)O	inactive	
CC(C)(CO)COC(=O)C(C)(C)CO		0.365% (inactive)

Assay: qHTS assay for small molecules that induce genotoxicity in human embryonic kidney cells expressing luciferase-tagged ATAD5 - cell viability (AID 651634); also: nearly all actives have a fitted effect of over 25% in size
Settings: HEK293T ATAD5-luc cells viability, CellTiter-Fluor, 15.5 h; series mostly up to 83.3 µM; activity, negative = cytotoxicity: at the top concentration
Method in brief: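 HEK293T cells expressing luciferase-tagged ATAD5 were exposed to compound or DMSO for 15.5 hr at 37C, 5% CO2. Viability was then read as live-cell protease activity by CellTiter-Fluor fluorescence after 30 min at 37C.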

Structure (SMILES)	Potency	activity, negative = cytotoxicity
Clc1cc(Cl)c(Cl)cc1Cl	inactive	
NCc1cccc(CN)c1	inactive	
CC[Si](OC(C)=O)(OC(C)=O)OC(C)=O	inactive	
O=S(=O)(O)CCS	inactive	
CCCCCCCCC	inactive	
C=C1C2CCC(C2)C1(C)C (centres undefined)	inactive	
OCCOCCOCCOCCO	inactive	
C=C(C)C(=O)OCCC[Si](OC)(OC)OC	inactive	
CS(=O)(=O)c1ccc([C@@H](O)[C@@H](CO)NC(=O)C(Cl)Cl)cc1	inactive	
C=C(C#N)C(=O)OCC		-13.8% (inactive)
O=[N+]([O-])C(CO)(CO)CO	inactive	
NCCc1ccc(O)c(O)c1	inactive	
CC1=C(CC(=O)O)c2cc(F)ccc2/C1=C\c1ccc(S(C)=O)cc1 (centres undefined)	inactive	
COC(=O)c1ccccc1O	inactive	
O=C(O)c1cc(-c2ccccc2)nc2ccccc12	inactive	
O=c1c(-c2ccc(O)cc2)coc2cc(O)ccc12		-6.93% (inactive)
Cc1ccc(N)c(S(=O)(=O)O)c1	inactive	
CCCCC/C=C\C/C=C\CCCCCCCC(=O)OC		8.46% (inactive)

Structure (SMILES)	Potency	activity, negative = cytotoxicity
C/C=C(C)/C=C/C=C(C)C	inactive	
COC(=O)c1ccc(C(=O)OC)cc1	inactive	
OC[C@@H](O)[C@@H](O)[C@H](O)[C@@H](O)CO	inactive	
CCOC(=O)[C@H](CCc1ccccc1)N[C@@H](C)C(=O)N1Cc2ccccc2C[C@H]1C(=O)O	inactive	
Nc1nc2ncc(CNc3ccc(C(=O)N[C@@H](CCC(=O)O)C(=O)O)cc3)nc2c(=O)[nH]1	inactive	
CCOC(=O)/C=C\C(=O)OCC	inactive	
CC1Cc2ccccc2N1NC(=O)c1ccc(Cl)c(S(N)(=O)=O)c1 (centres undefined)	inactive	
CCCCNC(N)=O	inactive	
Cc1cc(Cc2ccc(N)c(C)c2)ccc1N	inactive	
Clc1ccc(Cl)c(Cl)c1Cl	inactive	
Cc1cc(=O)[nH]c(C(C)C)n1	inactive	
CCC(C)C=O (centres undefined)	inactive	
Cn1c([N+](=O)[O-])cnc1COC(N)=O	inactive	
CC1(C)CC(N=C=O)CC(C)(CN=C=O)C1 (centres undefined)	inactive	
CCCCC(CC)COC(=O)CCCCCCCC(=O)OCC(CC)CCCC (centres undefined)	inactive	
NC(=O)/N=N/C(N)=O	inactive	
CCC(=O)O	inactive	
CC(C)(CO)COC(=O)C(C)(C)CO	inactive	
